{"source": "PubChem BioAssay AID1159580", "about": "(chemical genetic matrix, 2015)", "assay": "chemical genetic growth profiling, strain panel (AID 1159580);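 note: tested at 20 µM; growth read once vehicle control cultures reached saturation at 30 °C; 1 = growth at the plate median or of vehicle wells; lower values mean less growth of the strain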", "settings": "growth OD", "note": "Screen size: about 5,500 compounds; about 2,000 (36%) were called active. Not shown: some 18% with an inconclusive outcome. The list shows a part of the results. Unmarked numbers belong to inactive results. Cut-off read from the data, not from the text of the source: active = normalized growth mostly below about 0.91 (no sharp cut-off); inconclusive = no clear call, values can overlap the other calls; inactive = mostly above about 0.92.", "data": [{"smiles": "O=c1c(O)c(-c2ccc(O)c(O)c2)oc2cc(O)ccc12", "values": [{"measurement": "normalized growth", "setting": "S. cerevisiae deletion strains, locus YKL009W, strain mrt4, hits give low values", "value": 1.03}, {"measurement": "normalized growth", "setting": "S. cerevisiae deletion strains, locus YKL068W, hits give low values", "value": 0.99}, {"measurement": "normalized growth", "setting": "S. cerevisiae deletion strains, locus YKL085W, strain MDH1 (second series), hits give low values", "value": 1}, {"measurement": "normalized growth", "setting": "S. cerevisiae deletion strains, locus YKL085W, strain MDH1, hits give low values", "value": 1}, {"measurement": "normalized growth", "setting": "S. cerevisiae deletion strains, locus YKL160W, strain elf1, hits give low values", "value": 0.982}, {"measurement": "normalized growth", "setting": "S. cerevisiae deletion strains, locus YKL190W, strain CNB1, hits give low values", "value": "0.881 (active)"}, {"measurement": "normalized growth", "setting": "S. cerevisiae deletion strains, locus YKR001C, strain vps1, hits give low values", "value": "0.857 (active)"}, {"measurement": "normalized growth", "setting": "S. cerevisiae deletion strains, locus YKR026C, strain gcn3, hits give low values", "value": 1}, {"measurement": "normalized growth", "setting": "S. cerevisiae deletion strains, locus YKR091W, strain srl3, hits give low values", "value": 1}, {"measurement": "normalized growth", "setting": "S. cerevisiae deletion strains, locus YLL001W, strain dnm1, hits give low values", "value": 0.994}, {"measurement": "normalized growth", "setting": "S. cerevisiae deletion strains, locus YLL026W, hits give low values", "value": 0.995}, {"measurement": "normalized growth", "setting": "S. cerevisiae deletion strains, locus YLL041C, strain sdh2, hits give low values", "value": 0.996}, {"measurement": "normalized growth", "setting": "S. cerevisiae deletion strains, locus YLR027C, strain aat2, hits give low values", "value": 0.968}, {"measurement": "normalized growth", "setting": "S. cerevisiae deletion strains, locus YLR039C, strain RIC1, hits give low values", "value": 0.848}, {"measurement": "normalized growth", "setting": "S. cerevisiae deletion strains, locus YLR058C, strain SHM2, hits give low values", "value": 0.978}, {"measurement": "normalized growth", "setting": "S. cerevisiae deletion strains, locus YLR102C, strain apc9, hits give low values", "value": 1.01}, {"measurement": "normalized growth", "setting": "S. cerevisiae deletion strains, locus YLR113W, strain HOG1, hits give low values", "value": "0.571 (active)"}, {"measurement": "normalized growth", "setting": "S. cerevisiae deletion strains, locus YLR221C, strain rsa3, hits give low values", "value": 0.95}, {"measurement": "normalized growth", "setting": "S. cerevisiae deletion strains, locus YLR258W, strain gsy2, hits give low values", "value": 1}, {"measurement": "normalized growth", "setting": "S. cerevisiae deletion strains, locus YLR262C, strain YPT6 (second series), hits give low values", "value": 0.981}, {"measurement": "normalized growth", "setting": "S. cerevisiae deletion strains, locus YLR262C, strain YPT6, hits give low values", "value": 0.877}, {"measurement": "normalized growth", "setting": "S. cerevisiae deletion strains, locus YLR268W, strain sec22, hits give low values", "value": "0.854 (active)"}, {"measurement": "normalized growth", "setting": "S. cerevisiae deletion strains, locus YLR320W, strain mms22, hits give low values", "value": 0.942}, {"measurement": "normalized growth", "setting": "S. cerevisiae deletion strains, locus YLR330W, strain CHS5, hits give low values", "value": "0.908 (active)"}, {"measurement": "normalized growth", "setting": "S. cerevisiae deletion strains, locus YLR342W, strain FKS1 (second series), hits give low values", "value": "0.753 (active)"}, {"measurement": "normalized growth", "setting": "S. cerevisiae deletion strains, locus YLR342W, strain FKS1, hits give low values", "value": 0.978}, {"measurement": "normalized growth", "setting": "S. cerevisiae deletion strains, locus YLR357W, strain rsc2, hits give low values", "value": 0.922}, {"measurement": "normalized growth", "setting": "S. cerevisiae deletion strains, locus YLR370C, strain arc18, hits give low values", "value": 0.978}, {"measurement": "normalized growth", "setting": "S. cerevisiae deletion strains, locus YLR371W, strain rom2, hits give low values", "value": "0.882 (active)"}, {"measurement": "normalized growth", "setting": "S. cerevisiae deletion strains, locus YLR384C, strain iki3, hits give low values", "value": 0.98}, {"measurement": "normalized growth", "setting": "S. cerevisiae deletion strains, locus YLR418C, strain cdc73, hits give low values", "value": "0.565 (active)"}, {"measurement": "normalized growth", "setting": "S. cerevisiae deletion strains, locus YML016C, strain PPZ1, hits give low values", "value": 0.974}, {"measurement": "normalized growth", "setting": "S. cerevisiae deletion strains, locus YML032C, strain rad52, hits give low values", "value": 0.962}, {"measurement": "normalized growth", "setting": "S. cerevisiae deletion strains, locus YML120C, strain ndi1, hits give low values", "value": 1.01}, {"measurement": "normalized growth", "setting": "S. cerevisiae deletion strains, locus YML124C, strain tub3, hits give low values", "value": 1}, {"measurement": "normalized growth", "setting": "S. cerevisiae deletion strains, locus YMR058W, strain fet3, hits give low values", "value": 0.944}, {"measurement": "normalized growth", "setting": "S. cerevisiae deletion strains, locus YMR078C, strain ctf18, hits give low values", "value": 0.997}, {"measurement": "normalized growth", "setting": "S. cerevisiae deletion strains, locus YMR125W, strain sto1, hits give low values", "value": 1.02}, {"measurement": "normalized growth", "setting": "S. cerevisiae deletion strains, locus YMR129W, hits give low values", "value": 0.986}, {"measurement": "normalized growth", "setting": "S. cerevisiae deletion strains, locus YMR205C, strain PFK2, hits give low values", "value": 0.994}, {"measurement": "normalized growth", "setting": "S. cerevisiae deletion strains, locus YMR223W, strain ubp8, hits give low values", "value": "0.893 (active)"}, {"measurement": "normalized growth", "setting": "S. cerevisiae deletion strains, locus YMR231W, strain pep5, hits give low values", "value": 0.987}, {"measurement": "normalized growth", "setting": "S. cerevisiae deletion strains, locus YMR263W, strain SAP30, hits give low values", "value": 0.892}, {"measurement": "normalized growth", "setting": "S. cerevisiae deletion strains, locus YMR307W, strain GAS1, hits give low values", "value": 0.675}, {"measurement": "normalized growth", "setting": "S. cerevisiae deletion strains, locus YNL067W, strain RPL9B, hits give low values", "value": 0.901}, {"measurement": "normalized growth", "setting": "S. cerevisiae deletion strains, locus YNL071W, strain lat1, hits give low values", "value": 0.945}, {"measurement": "normalized growth", "setting": "S. cerevisiae deletion strains, locus YNL128W, strain TEP1, hits give low values", "value": 0.864}, {"measurement": "normalized growth", "setting": "S. cerevisiae deletion strains, locus YNL153C, strain GIM3, hits give low values", "value": "0.806 (active)"}, {"measurement": "normalized growth", "setting": "S. cerevisiae deletion strains, locus YNL183C, strain NPR1, hits give low values", "value": "0.357 (active)"}, {"measurement": "normalized growth", "setting": "S. cerevisiae deletion strains, locus YNL209W, strain ssb2, hits give low values", "value": 0.949}, {"measurement": "normalized growth", "setting": "S. cerevisiae deletion strains, locus YNL233W, strain BNI4, hits give low values", "value": "0.795 (active)"}, {"measurement": "normalized growth", "setting": "S. cerevisiae deletion strains, locus YNL248C, strain rpa49, hits give low values", "value": 0.995}, {"measurement": "normalized growth", "setting": "S. cerevisiae deletion strains, locus YNL250W, strain rad50, hits give low values", "value": 0.942}, {"measurement": "normalized growth", "setting": "S. cerevisiae deletion strains, locus YNL271C, strain bni1, hits give low values", "value": 0.978}, {"measurement": "normalized growth", "setting": "S. cerevisiae deletion strains, locus YNL298W, strain CLA4, hits give low values", "value": 0.965}, {"measurement": "normalized growth", "setting": "S. cerevisiae deletion strains, locus YNL307C, strain MCK1, hits give low values", "value": "0.779 (active)"}, {"measurement": "normalized growth", "setting": "S. cerevisiae deletion strains, locus YNL322C, strain KRE1 (second series), hits give low values", "value": 1}, {"measurement": "normalized growth", "setting": "S. cerevisiae deletion strains, locus YNL322C, strain KRE1, hits give low values", "value": "0.918 (active)"}, {"measurement": "normalized growth", "setting": "S. cerevisiae deletion strains, locus YNR049C, strain mso1, hits give low values", "value": 0.997}, {"measurement": "normalized growth", "setting": "S. cerevisiae deletion strains, locus YNR052C, strain pop2, hits give low values", "value": 1}, {"measurement": "normalized growth", "setting": "S. cerevisiae deletion strains, locus YOL006C, strain TOP1, hits give low values", "value": "0.52 (active)"}, {"measurement": "normalized growth", "setting": "S. cerevisiae deletion strains, locus YOL012C, strain htz1", "value": 0.318}, {"measurement": "normalized growth", "setting": "S. cerevisiae deletion strains, locus YOL147C, strain pex11, hits give low values", "value": 1}, {"measurement": "normalized growth", "setting": "S. cerevisiae deletion strains, locus YOR001W, strain rrp6, hits give low values", "value": 0.935}, {"measurement": "normalized growth", "setting": "S. cerevisiae deletion strains, locus YOR061W, strain CKA2, hits give low values", "value": 0.955}, {"measurement": "normalized growth", "setting": "S. cerevisiae deletion strains, locus YOR069W, strain VPS5, hits give low values", "value": 0.997}, {"measurement": "normalized growth", "setting": "S. cerevisiae deletion strains, locus YOR070C, strain gyp1, hits give low values", "value": 0.968}, {"measurement": "normalized growth", "setting": "S. cerevisiae deletion strains, locus YOR080W, strain dia2, hits give low values", "value": 0.984}, {"measurement": "normalized growth", "setting": "S. cerevisiae deletion strains, locus YOR083W, strain WHI5, hits give low values", "value": 0.984}, {"measurement": "normalized growth", "setting": "S. cerevisiae deletion strains, locus YOR106W, strain vam3, hits give low values", "value": 0.984}, {"measurement": "normalized growth", "setting": "S. cerevisiae deletion strains, locus YOR136W, strain idh2, hits give low values", "value": 0.976}, {"measurement": "normalized growth", "setting": "S. cerevisiae deletion strains, locus YOR144C, strain elg1, hits give low values", "value": 1.01}, {"measurement": "normalized growth", "setting": "S. cerevisiae deletion strains, locus YOR184W, strain ser1, hits give low values", "value": 0.883}, {"measurement": "normalized growth", "setting": "S. cerevisiae deletion strains, locus YOR231W, strain MKK1, hits give low values", "value": "0.54 (active)"}, {"measurement": "normalized growth", "setting": "S. cerevisiae deletion strains, locus YOR265W, strain rbl2, hits give low values", "value": 1.02}, {"measurement": "normalized growth", "setting": "S. cerevisiae deletion strains, locus YOR270C, strain vph1, hits give low values", "value": 1.02}, {"measurement": "normalized growth", "setting": "S. cerevisiae deletion strains, locus YOR290C, strain snf2, hits give low values", "value": 0.997}, {"measurement": "normalized growth", "setting": "S. cerevisiae deletion strains, locus YOR316C, strain cot1, hits give low values", "value": 1.01}, {"measurement": "normalized growth", "setting": "S. cerevisiae deletion strains, locus YPL051W, strain arl3, hits give low values", "value": 0.962}, {"measurement": "normalized growth", "setting": "S. cerevisiae deletion strains, locus YPL055C, strain LGE1, hits give low values", "value": 0.784}, {"measurement": "normalized growth", "setting": "S. cerevisiae deletion strains, locus YPL078C, strain atp4, hits give low values", "value": 1.01}, {"measurement": "normalized growth", "setting": "S. cerevisiae deletion strains, locus YPL106C, strain sse1, hits give low values", "value": 0.971}, {"measurement": "normalized growth", "setting": "S. cerevisiae deletion strains, locus YPL240C, strain hsp82, hits give low values", "value": 0.998}, {"measurement": "normalized growth", "setting": "S. cerevisiae deletion strains, locus YPL241C, strain CIN2, hits give low values", "value": 0.981}, {"measurement": "normalized growth", "setting": "S. cerevisiae deletion strains, locus YPL256C, strain CLN2, hits give low values", "value": "0.421 (active)"}, {"measurement": "normalized growth", "setting": "S. cerevisiae deletion strains, locus YPR119W, strain clb2, hits give low values", "value": 1.01}, {"measurement": "normalized growth", "setting": "S. cerevisiae deletion strains, locus YPR141C, strain kar3, hits give low values", "value": 0.978}, {"measurement": "normalized growth", "setting": "S. cerevisiae deletion strains, locus YPR163C, strain tif3, hits give low values", "value": 0.956}, {"measurement": "normalized growth", "setting": "S. cerevisiae deletion strains, locus YPR167C, strain met16, hits give low values", "value": 1.01}, {"measurement": "normalized growth", "setting": "S. cerevisiae deletion strains, strain wtn01, hits give low values", "value": "0.86 (active)"}, {"measurement": "normalized growth", "setting": "S. cerevisiae strains, strain wild type, hits give low values", "value": "0.815 (active)"}]}]}
